Assay results from PubChem BioAssay (NCATS).
Inconclusive results are not listed. A number with no mark means an inactive call. Active and inactive are the calls of the source. Calls come from the whole dose curve; as a rule, active = well fitted inhibition curve with a large enough effect; inconclusive = small, poorly fitted or top-dose-only effect; inactive = flat fitted curve, though single readings scatter.

Test: P-glycoprotein substrates identified in KB-8-5-11 adenocarcinoma cell line, qHTS therapeutic library screen (AID 1346987); note: nearly all actives have a fitted effect of over 65% in size
Conditions: KB-8-5-11 (P-gp overexpressing) viability, CellTiter-Glo, 72 h; series mostly up to 44.5 µM; activity change, negative = cytotoxicity: at the top concentration
Outline: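 KB-8-5-11: colchicine-selected sub-line of KB-3-1 over-expressing P-gp; assay medium lacked colchicine. 72 h drug exposure at 37 degree C, CellTiter-Glo.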
% is set by controls: 0 for no effect and ±100 for the full control effect; potency is the fitted concentration of half-maximal effect.

Compared with `CC(C)(C)NC(=O)[C@H]1CC[C@H]2[C@@H]3CC=C4C=C(C(=O)O)CC[C@]4(C)[C@H]3CC[C@]12C`, `CC(C)CCCCC(=O)N[C@@H](CO)C(=O)N[C@@H](CC(C)C)C(=O)[C@@]1(CO)CO1` is higher in “activity change, negative = cytotoxicity” value: -17% for the first, 9.93% for the second.

With `COc1ccc2nc3n[nH]c(C)c3c(NCCOCCO)c2c1` the “activity change, negative = cytotoxicity” value was 2.13%.

For `CC(NC(=O)Cc1cc(F)cc(F)c1)C(=O)NC1C(=O)N(C)c2ccccc2-c2ccccc21` (centres undefined), the Potency was 14.6 µM (active).
